The record followed here is PubChem BioAssay.

A short description of experiment [1]: inhibitors of TNFa-induced NFkB p65 translocation, primary screen, imaging, HUVEC, MLSMR starter and 10KST1 sets (AID 438;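 active = inhibition above 20% together with a positive visual image hit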;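 note: compound added about 3h40 before a 20 min TNFalpha stimulation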;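 for inhibition: signal is the nuclear over cytoplasmic p65 intensity ratio per well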). To be noted: HUVEC TNFa-induced p65 nuclear translocation; cell count: measured here: nuclei count (cytotoxicity indicator), at 2.08 µM; inhibition: at 2 µM, stronger effect = higher value, 0% TNFa-plus-vehicle, 100% no-TNFa wells.
The nature of experiment [2]: inhibitors of mutant huntingtin aggregation, primary screen, imaging, exon1htt(103Q)mCFP cells, high-content imaging (AID 483;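 active = visual image review flags a hit and inhibition of aggregation exceeds 20%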;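 note: compound exposure lasted 3 days before fixation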;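 for nuclei count: percent of the per-plate median nuclei count of sample wells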). To be noted: exon1htt(103Q)mCFP cell line, aggregate imaging, at 2 µM; inhibition of aggregation: stronger effect = higher value; nuclei count: measured here: cell count, toxicity.
The nature of experiment [3]: inhibitors of E-selectin induction by TNFa, primary screen, imaging, HUVEC, immunofluorescence, MLSMR starter and 10KST1 sets (AID 487).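 For inhibition: signal is fraction of cell area covered by stained E-selectin grains.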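 For nuclei count: 100% = median nuclei count of all wells on the same plate.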 To be noted: HUVEC TNFalpha-induced E-selectin immunofluorescence imaging, at 2 µM; inhibition: stronger effect = higher value; nuclei count: measured here: cell number, toxicity.
Experiment [4] has as its target Voltage-gated potassium channel subunit beta-2 (Rattus norvegicus) (UniProt P62483). The experiment is described as follows: KvBeta enzyme negative modulators, primary screen, biochemical, NADPH fluorescence (AID 622;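 active = fluorescence slope higher than the sample average by over 3 SD, cut at about -0.22 in these data, passing the limit was not always enough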;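 note: slope of raw intensity against log time taken from 70 to 1610 s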). To be noted: recombinant KvBeta, 4-cyanobenzaldehyde reduction, at 10 µM, stronger effect = higher value.
The target is the same in experiment [5]. Kind of experiment: KvBeta positive modulators, primary screen, biochemical, NADPH fluorescence (AID 623;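 active = NADPH fluorescence slope more negative than the mean of all samples by about 3 SD, 99.7% confidence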;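 note: fluorescence intensity change per second fitted from 20 to 320 s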). To be noted: Recombinant KvBeta, NADPH fluorescence decrease slope, 10 min; at 10 µM; stronger effect = lower value.
Experiment [6] has as its target Alpha-2C adrenergic receptor (Homo sapiens) (UniProt P18825). Kind of experiment: modulators of alpha2C/GIRK thallium flux, primary screen, cell-based, HEK293 alpha2C/GIRK1/2 (AID 624;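 active = fluorescence slope after compound addition differing from the mean of all screened samples at 99.7% confidence, in either direction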;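 note: slope of fluorescence ratio to pre-addition baseline per second over 15 to 24 s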). To be noted: thallium flux BTC fluorescence, at 10 µM, actives lie on both sides.
Experiment [7] in a line: inhibitors of Sendai virus-induced IRF3 signaling, primary screen, TLR/RLR signaling modifier project, cell-based, Sendai virus stimulus, luciferase, 10K MLSCN set (AID 602276;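 active = inhibition at or above 50% at 10 µM; inactive = inhibition below 50%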;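 note: firefly luciferase from ISG56 promoter only with Renilla not read in this screen; 0% = Sendai virus plus DMSO and 100% = medium plus DMSO without virus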). To be noted: HEK293 RL24 IRF3 luciferase reporter, at 10 µM, stronger effect = higher value.
Experiment [8] can be described thus: inhibitors of poly I:C-induced TLR3 signaling, primary screen, cell-based, poly I:C stimulus, luciferase, 10K MLSCN set (AID 602277;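 active = inhibition of the reporter signal at or above 50%; inactive = inhibition below 50%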). To be noted: HEK293-TLR3 RL24 IRF3 luciferase reporter, at 10 µM, stronger effect = higher value.

Activity calls are given as the source filed them.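 Rule for the calls, unless noted: active = visually confirmed hit in the image check and inhibition above 20%; inconclusive = visually confirmed hit but inhibition not above 20%; inactive = no visual hit in the image check.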

Sequence of Voltage-gated potassium channel subunit beta-2 (Rattus norvegicus) (P62483 whole entry, looked up): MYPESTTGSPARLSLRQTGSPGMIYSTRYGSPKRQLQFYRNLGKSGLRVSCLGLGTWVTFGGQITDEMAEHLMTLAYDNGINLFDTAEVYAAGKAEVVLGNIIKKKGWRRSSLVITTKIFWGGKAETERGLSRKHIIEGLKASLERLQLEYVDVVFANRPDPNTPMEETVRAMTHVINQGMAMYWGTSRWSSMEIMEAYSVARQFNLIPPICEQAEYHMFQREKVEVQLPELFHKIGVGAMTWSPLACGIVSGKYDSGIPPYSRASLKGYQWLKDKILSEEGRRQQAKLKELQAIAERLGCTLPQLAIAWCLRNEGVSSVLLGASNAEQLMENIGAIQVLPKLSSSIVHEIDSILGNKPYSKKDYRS
Sequence of Alpha-2C adrenergic receptor (Homo sapiens) (P18825 whole entry, looked up): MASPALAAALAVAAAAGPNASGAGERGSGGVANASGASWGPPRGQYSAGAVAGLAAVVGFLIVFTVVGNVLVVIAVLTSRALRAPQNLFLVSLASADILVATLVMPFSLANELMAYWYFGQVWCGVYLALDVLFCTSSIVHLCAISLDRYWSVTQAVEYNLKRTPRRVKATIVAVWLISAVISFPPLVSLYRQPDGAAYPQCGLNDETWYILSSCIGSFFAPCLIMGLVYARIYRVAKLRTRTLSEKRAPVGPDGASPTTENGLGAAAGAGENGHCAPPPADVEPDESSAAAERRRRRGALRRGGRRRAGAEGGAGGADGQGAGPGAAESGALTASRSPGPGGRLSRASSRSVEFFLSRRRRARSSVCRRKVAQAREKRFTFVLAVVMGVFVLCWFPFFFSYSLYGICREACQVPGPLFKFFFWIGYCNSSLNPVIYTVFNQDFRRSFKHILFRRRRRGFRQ

For `Cc1cc(=O)[nH]c(SCC(=O)NCc2ccco2)n1`, the cell count in experiment [1] stood at 355. Moreover, the inhibition in experiment [1] was 8.2% (inactive); in experiment [3], 12.5% (inactive); in experiment [7], 18.4% (inactive); in experiment [8] it was 20.9% (inactive). In addition, the inhibition of aggregation in experiment [2] is 0% (inactive). The nuclei count in experiment [2] came to 95.2%; in experiment [3], 98%. The fluorescence slope in experiment [4] is -0.57 (inactive). In addition, the NADPH fluorescence slope in experiment [5] was -7.3e-05 (inactive). Moreover, the slope in experiment [6] was 0.00478 (inactive).

For `COc1ccc(CCN2C(=O)CCC2(C)C(=O)NCc2cccnc2)cc1OC` (centres undefined), the cell count in experiment [1] was 436. Further, the inhibition in experiment [1] was -6% (inactive); in experiment [3], -83.9% (inactive); in experiment [7], 8.53% (inactive); in experiment [8] it was 7.83% (inactive). Besides, the inhibition of aggregation in experiment [2] is 5.2% (inactive). In addition, the results for the nuclei count in experiment [2] and in experiment [3] were 103% and 97.9%, respectively. For the same compound, the fluorescence slope in experiment [4] is -0.602 (inactive). The NADPH fluorescence slope in experiment [5] is 2.6e-06 (inactive). Further, the slope in experiment [6] was 0.0059 (inactive).

For the compound `COC(=O)NCC(c1cccnc1)N1CCOCC1` (centres undefined), the cell count in experiment [1] worked out at 605. Further, the inhibition was -11% (inactive) in experiment [1], -24% (inactive) in experiment [3], -1.28% (inactive) in experiment [7] and 16.1% (inactive) in experiment [8]. Further, the inhibition of aggregation in experiment [2] was 16.6% (inactive). Also, the nuclei count worked out at 97.8% in experiment [2] and 105% in experiment [3]. For the same compound, the fluorescence slope in experiment [4] was -0.589 (inactive). The NADPH fluorescence slope in experiment [5] was -3.5e-05 (inactive). Moreover, the slope in experiment [6] is 0.0059 (inactive).

Take `CCOc1ccccc1NC(=O)C1CCCN(S(=O)(=O)c2cccc3cccnc23)C1` (centres undefined): the cell count in experiment [1] came to 717. The inhibition in experiment [1] is 0% (inactive); in experiment [3], -55.7% (inactive); in experiment [7], 19.8% (inactive); in experiment [8], 43.4% (inactive). In addition, in experiment [2], the inhibition of aggregation is 14.7% (inactive). The nuclei count in experiment [2] is 124%; in experiment [3] it was 101%. The fluorescence slope in experiment [4] was -0.55 (inactive). Further, the NADPH fluorescence slope in experiment [5] is -3.3e-05 (inactive). The slope in experiment [6] is 0.00547 (inactive).

Regarding `COC1CCCCC1NS(=O)(=O)c1ccccc1` (centres undefined), in experiment [1], the cell count was determined as 317. For the same compound, the inhibition in experiment [1] was 1.4% (inactive); in experiment [3] it was 19.4% (inactive); in experiment [7] it was 11.1% (inactive); in experiment [8], 27.4% (inactive). Moreover, the inhibition of aggregation in experiment [2] was 12.2% (inactive). Moreover, the results for the nuclei count in experiment [2] and in experiment [3] were 113% and 114%, respectively. The fluorescence slope in experiment [4] is -0.312 (inactive). Moreover, the NADPH fluorescence slope in experiment [5] is -3.1e-06 (inactive). Besides, the slope in experiment [6] is 0.00597 (inactive).

`O=C(NCCN1CCOCC1)C1CCC(=O)N1Cc1ccccc1Cl` (centres undefined): in experiment [1], the cell count is 648. The inhibition was -11.4% (inactive) in experiment [1], 6.7% (inactive) in experiment [3], 10.4% (inactive) in experiment [7] and 21% (inactive) in experiment [8]. Besides, the inhibition of aggregation in experiment [2] was 7.5% (inactive). For the same compound, the nuclei count in experiment [2] was found to be 92.1%; in experiment [3], 87.7%. Further, the fluorescence slope in experiment [4] was -0.512 (inactive). For the same compound, the NADPH fluorescence slope in experiment [5] is 2e-07 (inactive). Moreover, the slope in experiment [6] was 0.00614 (inactive).

Turning to `Cc1[nH]nc(N=CC2=C(O)CC(C)(C)CC2=O)c1-c1ccc(Cl)cc1`, the cell count in experiment [1] amounted to 344. In addition, the inhibition in experiment [1] is 10.1% (inactive); in experiment [3], -27.4% (inactive); in experiment [7], 11.6% (inactive); in experiment [8], -25.9% (inactive). Also, the inhibition of aggregation in experiment [2] was -7.7% (inactive). In addition, the nuclei count in experiment [2] worked out at 102%; in experiment [3], 128%. Moreover, the fluorescence slope in experiment [4] was -0.402 (inactive). Besides, the NADPH fluorescence slope in experiment [5] is 1.2e-05 (inactive). In experiment [6], the slope is 0.00588 (inactive).

Take `Cc1sc2nc(SCC(=O)NCCO)n(C)c(=O)c2c1C`: the cell count in experiment [1] was 368. The inhibition in experiment [1] is 4.3% (inactive); in experiment [3], 4.8% (inactive); in experiment [7], 5.26% (inactive); in experiment [8] it was 26% (inactive). In addition, the inhibition of aggregation in experiment [2] is 12.1% (inactive). Besides, the nuclei count in experiment [2] worked out at 109%; in experiment [3] it was 112%. The fluorescence slope in experiment [4] was -0.343 (inactive). Further, in experiment [5], the NADPH fluorescence slope was -5.2e-05 (inactive). In addition, the slope in experiment [6] was 0.00646 (inactive).

`CCSc1ccccc1C(=O)NCc1ccc(S(N)(=O)=O)cc1`: the cell count in experiment [1] worked out at 327. Also, the inhibition in experiment [1] is 1.1% (inactive); in experiment [3], -78.4% (inactive); in experiment [7], 18.1% (inactive); in experiment [8], 16.5% (inactive). Moreover, the inhibition of aggregation in experiment [2] is -5.9% (inactive). Besides, the nuclei count in experiment [2] came to 104%; in experiment [3] it was 120%. For the same compound, the fluorescence slope in experiment [4] is -0.435 (inactive). Also, in experiment [5], the NADPH fluorescence slope is -4.5e-05 (inactive). In experiment [6], the slope was 0.00523 (inactive).

With `CCCc1cc(Nc2cccc(OC)c2)n2ncnc2n1`, the cell count in experiment [1] was determined as 708. Further, the inhibition is -9.9% (inactive) in experiment [1], -8.3% (inactive) in experiment [3], 12.1% (inactive) in experiment [7] and 16.3% (inactive) in experiment [8]. The inhibition of aggregation in experiment [2] is -22.9% (inactive). In addition, the nuclei count in experiment [2] was 100%; in experiment [3] it was 111%. Moreover, the fluorescence slope in experiment [4] was -0.321 (inactive). Besides, the NADPH fluorescence slope in experiment [5] was -3e-05 (inactive). Also, in experiment [6], the slope was 0.00589 (inactive).

Consider `Cc1onc(-c2ccccc2Cl)c1C(=O)Nc1cnn(Cc2ccccc2)c1`, for which the cell count in experiment [1] is 545. Also, the inhibition in experiment [1] was 1.1% (inactive); in experiment [3], 15.1% (inactive); in experiment [7], 14.3% (inactive); in experiment [8] it was 32.6% (inactive). The inhibition of aggregation in experiment [2] is -4% (inactive). The nuclei count in experiment [2] is 121%; in experiment [3], 120%. Moreover, the fluorescence slope in experiment [4] is -0.545 (inactive). The NADPH fluorescence slope in experiment [5] is 6.7e-06 (inactive). Further, the slope in experiment [6] is 0.00545 (inactive).

Take `CCOc1ccc2[nH]cc(C(=O)N3CCN(CC)CC3)c(=O)c2c1`: the cell count in experiment [1] stood at 498. For the same compound, the inhibition in experiment [1] was -16.7% (inactive); in experiment [3], -18.9% (inactive); in experiment [7], -17.3% (inactive); in experiment [8], -19.5% (inactive). Besides, the inhibition of aggregation in experiment [2] was 4.7% (inactive). Besides, the results for the nuclei count in experiment [2] and in experiment [3] were 77.2% and 94.8%, respectively. In addition, the fluorescence slope in experiment [4] is -0.539 (inactive). Moreover, the NADPH fluorescence slope in experiment [5] is 1.9e-05 (inactive). The slope in experiment [6] was 0.00496 (inactive).

With `O=C(c1ccc(=O)[nH]c1)N(Cc1ccco1)C1(C(=O)NC2CCCC2)CCCCC1`, the cell count in experiment [1] was 296. For the same compound, the inhibition in experiment [1] was -7.1% (inactive); in experiment [3] it was -73.8% (inactive); in experiment [7] it was -75.5% (inactive); in experiment [8] it was 96.9% (active). Besides, the inhibition of aggregation in experiment [2] is 42.7% (active). The nuclei count was 85.1% in experiment [2] and 104% in experiment [3]. Also, in experiment [4], the fluorescence slope is -0.529 (inactive). In addition, in experiment [5], the NADPH fluorescence slope is -8.3e-05 (inactive). Moreover, the slope in experiment [6] was 0.00538 (inactive).

As for `CC(=O)NCc1cccc(CNC(C)=O)n1`, the cell count in experiment [1] was determined as 652. Moreover, the inhibition in experiment [1] was 9.2% (inactive); in experiment [3], -92.7% (inactive); in experiment [7], 12% (inactive); in experiment [8], 14.4% (inactive). The inhibition of aggregation in experiment [2] is -29% (inactive). Moreover, the nuclei count in experiment [2] was 109%; in experiment [3] it was 101%. Besides, in experiment [4], the fluorescence slope was -0.432 (inactive). In addition, in experiment [5], the NADPH fluorescence slope was -2.5e-05 (inactive). In addition, the slope in experiment [6] was 0.00626 (inactive).

For orientation: inhibition means the drop in the measured response relative to a control, in per cent.
